# Screening data: PubChem, National Center for Advancing Translational Sciences (NCATS)
# Pf growth 48h: Primary qHTS for delayed death inhibitors of the malarial parasite plastid, 48 hour incubation. P. falciparum luciferase growth in erythrocytes, 48 h. Potency, µM (doses to about 28.7 µM), inactives show top-dose activity change, negative = inhibition, actives largely listed as inhibitors. 310,000 tested, 5.9% active. AID 504832, 2011; also: potency is read from the fitted curve at half-maximal effect; % is scaled to controls: 0 for no effect and ±100 for the full control effect
#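 Here the parasites carry a stable luciferase gene and grow inside erythrocytes in Albumax-based RPMI medium with compound for one erythrocytic cycle. Activity is scored as loss of luminescent signal.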
# Shiga toxin inh: A qHTS for Small Molecule Inhibitors of Shiga Toxin | Vero cells, Shiga toxin protein synthesis inhibition reporter | inhibition, % at 38.7 µM | 290,000 tested, 9.2% active; in the data active = inhibition mostly above about 28%, no sharp cut-off; inactive = mostly below about 43%; also: 0% is about no effect
# Pf growth 96h: Primary qHTS for delayed death inhibitors of the malarial parasite plastid, 96 hour incubation; P. falciparum luciferase reporter growth, 96 h; Potency, µM (doses to about 28.7 µM), without a hit: at the highest dose activity change, negative = inhibition, usual class: inhibitors; 320,000 tested, 6.9% active; also: potency is read from the fitted curve at half-maximal effect; % is scaled to controls: 0 for no effect and ±100 for the full control effect
#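 Erythrocytes infected with luciferase-expressing P. falciparum were dispensed at 2% hematocrit and 0.05% parasitemia (final), then incubated with compounds 96 hours at 37 C in 5% CO2. Luminescence after detection reagent addition reported growth.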
# SARS PLP yeast: qHTS of Yeast-based Assay for SARS-CoV PLP; S. cerevisiae expressing SARS-CoV PLpro, growth rescue; Potency, µM (series often up to 32.9 µM), inactives show at the top dose activity, positive = growth rescue, usual class: activators; 330,000 tested, 0.19% active; AID 485353, 2010; calls by dose curve; also: potency is read from the fitted curve at half-maximal effect; 0% is about no effect; nearly all actives have a fitted effect of over 55% in size
# AMA1-RON2 inh: qHTS for Inhibitors of AMA1-RON; Towards Development of Antimalarial Drug Lead: Primary Screen | Plasmodium falciparum AMA1 (3D7) - RON2 peptide interaction | AlphaScreen AMA1-biotinylated RON2 peptide binding | Potency, µM (highest dose often 58.2 µM), without a hit: top-dose activity change, negative = inhibition, hits mostly inhibitors | 360,000 tested, 0.2% active | AID 720542, 2013;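 also: potency is read from the fitted curve at half-maximal effect; 0% = vehicle wells and -100% = peptide control; nearly all actives have a fitted effect of over 45% in size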
#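 AMA1 (3D7) with his tag at 25 nM final met compounds first, then biotinylated RON2 peptide at 25 nM; detection used donor plus acceptor beads, 10 µg/mL apiece, read by AlphaScreen after 30 min at room temperature.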
# CHX counter: Cycloheximide Counterscreen for Small Molecule Inhibitors of Shiga Toxin; cell reporter, cycloheximide protein synthesis inhibition counterscreen; max response, %; 300,000 tested, 12% active; AID 2314, 2010; in the data active = max response mostly above about 13%, no sharp cut-off; inactive = mostly below about 14%; also: read at 38.3 µM for the half of the compounds with a filed dose; 0% is about no effect
# * hit, by the source's call; ? = inconclusive; / = no result shown; [ ] = dose if it differs, or a comment. Compounds with a hit are over-represented: about 19% of the library has one in this group of screens. Unless noted, calls follow the shape of the dose curve; as a rule, active = well fitted curve in the direction sought with a large enough effect; inconclusive = small, poorly fitted or top-dose-only effect, or another doubt; inactive = no such curve, though single readings can be large; an effect the other way counts as inactive or inconclusive.
SMILES,Pf growth 48h,Shiga toxin inh,Pf growth 96h,SARS PLP yeast,AMA1-RON2 inh,CHX counter
CS(=O)(=O)c1sc(C#N)c2c1C(=O)CC(c1ccccc1)C2 (centres undefined),12µM*,-7,?,-6%,0%,-5
O=C(Nc1ccccc1N1CCCC1)c1ccc([N+](=O)[O-])o1,9.3µM*,41*,4.1µM*,-6%,-18%,36*
Nc1sc2c(c1C(=O)NCCc1ccccc1)CCC2,13µM*,34,-11%,0%,24%,17
Cc1cccc(NC(=O)c2snc3c(=O)[nH]cnc23)c1,11%,30,6.6µM*,-12%,/,-3
O=C(c1ccc2ncsc2c1)N1CCN(c2nc3ccccc3s2)CC1,-15%,-10,0%,-5%,20%,-3
CCOC(=O)c1nc(Nc2ccc(N3CCC(C)CC3)cc2)c2ccccc2n1,?,27,33%,-1%,?,6
O=C(CCl)Nc1cn(-c2ccccc2)nc1-c1ccc(F)cc1,-30%,19,?,-10%,16%,24*
COc1ccccc1CN1CC(C(=O)NCc2cccc(Cl)c2)CCC1=O (centres undefined),6%,8,-2%,?,6%,9
COc1ccccc1N(C)S(=O)(=O)c1ccc(C(=O)NCc2ccccc2CN2CCCC2)cc1,/,/,/,/,0%,/
CC(C)Oc1ccc(S(=O)(=O)N2CCCCC2)cc1NC(=O)CN1C(=O)NC(C)(C2CC2)C1=O (centres undefined),?,/,-13%,-14%,-2%,/
O=[N+]([O-])c1ccccc1CN1CC=C(c2ccc(F)cc2)CC1,9%,23*,-26%,2%,-1%,17*
COc1cc(OC)cc(C(=O)NCCCNC(=O)c2ccccn2)c1,0%,-9,12µM*,-2%,22%,2
C/C(CC(=O)Nc1ccc(N(C)C)cc1)=N\NC(=O)c1ccc([N+](=O)[O-])cc1,-10%,33,-14%,/,26%,18*
Cc1nn(-c2ccccc2)c2sc(C(=O)c3c(N)n(C)c(=O)n(C)c3=O)cc12,1.5µM*,16,?,6%,-17%,7
CCOC(=O)c1c(C)[nH]c(C)c1C(=O)CSc1nnc(-c2ccncc2)n1Cc1ccccc1,/,-7,10µM*,0%,-17%,9
Cc1cccc2cc(CN(Cc3cccnc3)C(=O)c3ccccc3F)c(Cl)nc12,?,-9,?,-7%,-1%,-1
Cc1cccc(C(=O)NCc2ccco2)c1,12%,/,-33%,5%,-2%,10
CCOc1ccc(NC(=S)NC(=O)c2c(Cl)c(C)nn2C)c([N+](=O)[O-])c1,5%,3,17%,11%,1%,1
CC(=O)N/N=c1\sc2ccccc2n1C,-8%,29,?,4%,13%,1
O=c1[nH]c2cc3c(cc2cc1CN(Cc1ccccc1)Cc1nnnn1Cc1ccco1)OCCO3,?,48,/,10%,-4%,3
O=C(NCc1ccc2c(c1)OCO2)c1cc(COc2c(F)cccc2F)on1,18%,42,?,1%,23%,37*
CCOC(=O)N1CCN(C(=O)CSc2nnc(-c3cccs3)o2)CC1,/,-17,65%,4%,8%,-5
Oc1ccccc1OCc1nc2ccccc2s1,156%,143*,9%,-6%,-1%,35*
CC(=O)CCc1c(C)[nH]c2ccccc2c1=O,-20%,-10,/,-7%,?,-2
COc1ccc(Nc2cc(C(=O)NC3CCCC3)c3ccccc3n2)c(OC)c1,-14%,2,?,-12%,7%,4
SMILES,Pf growth 48h,Shiga toxin inh,Pf growth 96h,SARS PLP yeast,AMA1-RON2 inh,CHX counter
CC(=O)Oc1ccc(N(C(C)=O)S(=O)(=O)c2ccc(C)c([N+](=O)[O-])c2)cc1,3%,-13,2.6µM*,-11%,-8%,-1
CCC(=O)NC1=C(NC(C)c2ccccc2)C(=O)c2ccccc2C1=O (centres undefined),/,43,0.93µM*,-4%,-14%,16
CC(=O)Nc1ccc(NC(=O)CSc2ccc3nnc(-c4cccnc4)n3n2)cc1,4%,-4,7%,-5%,-9%,-5
Cc1cccc(NC(=O)c2ccc(CN3CCc4ccccc4C3)cc2)c1C,11%,-4,?,0%,6%,6
CN(C)CCCN(C(=O)c1ccc(S(=O)(=O)N2CCc3ccccc3C2)cc1)c1nc2ccc(F)cc2s1,13µM*,-16,?,-1%,?,-7
O=C(NCc1ccccc1)c1cc2ccccc2oc1=O,28%,44*,-29%,-7%,3%,50*
COc1cccc(OCc2cc(C(=O)N3CCN(C4CCCC4)CC3)no2)c1,16%,33,?,-11%,-19%,2
N[C@@H](Cc1ccccc1)c1nnc(SCc2ccccc2F)o1,12%,37,15%,2%,97%,9
COC(=O)c1cc(C)[nH]c2c(C)cc3nc4ccccc4c3c12,?,-3,?,-4%,50%,2
COC(=O)c1ccc(CNC(=O)c2ccc(S(=O)(=O)N3CCCC(C)C3)cc2)cc1 (centres undefined),13µM*,/,?,5%,1%[11.6 µM],/
Cc1cc(NS(=O)(=O)c2ccc(N3C(=O)C4C5C=CC(C5)C4C3=O)cc2)nc(C)n1 (centres undefined),-9%,16,?,?,-12%,14*
Cc1ccc(N(CC(=O)N2CCCCCC2)S(C)(=O)=O)cc1,/,/,/,/,-6%,/
c1coc(-c2nc3cc4ccccc4cc3nc2-c2ccco2)c1,/,66*,/,/,/,26*
Cc1ccccc1-c1cc(C(=O)Nc2nc3c(s2)CCCC3)c2ccccc2n1,?,43,?,-11%,-15%,11
CCn1c(CC(=O)Nc2ccccc2)n[nH]c1=S,-15%,-11,-2%,1%,-13%,0
COc1ccc(C2N(c3ccc(Cl)cc3)C(=O)C3CCCN32)cc1 (centres undefined),/,30,?,-10%,-2%,10
C=Cc1ccc(S(=O)(=O)O)cc1,-9%,2,1%,/,/,-5
Cc1ccc(S(=O)(=O)NCc2ccccc2)cc1C(=O)N1CCCCCCC1,-12%,/,0%,1%,28%,/
Cc1cc(O)ccc1N/C=C1\CCCC1=O,53%,42*,?,-2%,3%,13*
COc1ccc2nc(NC(=O)CSc3nccc(C)n3)sc2c1,2%,22,0%,7%,-6%,8
CSc1cc(C)n(-c2ccccc2)c(=S)c1C(C)=O,/,-6,6%,-8%,4%,-1
O=C(CSc1nnc(-c2cccs2)o1)N1CCOCC1,44%,-5,-17%,-4%,11%,-2
Cc1ccc2nc(SCC(=O)NCc3cccs3)[nH]c2c1,-7%,5,11%,3%,-12%,11*
